Compound activity deposited in PubChem BioAssay by The Scripps Research Institute Molecular Screening Center.
DAX1 inh-1 = inhibitors of DAX1 repression of SF-1 activated StAR promoter; hit rate 1.1% among 370,000; inhibition, % at 6.8 µM; AID 652010; HEK293T StAR-luciferase reporter, SF-1/DAX-1 repression relief;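 active = inhibition above the mean over all tested compounds plus 3 SD, cut at about 3.6% in these data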;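 note: higher inhibition means more luminescence from relief of DAX-1 repression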
DAX1 inh-2 = inhibits human nuclear receptor DAX1; HEK293 Gal4-DAX1 luciferase reporter, luminescence; inhibition, % at 6.75 µM; P51843; AID 504766; hit rate 0.99% among 340,000;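 active = inhibition above the mean over all tested compounds plus 3 SD, cut at about 4.2% in these data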;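 note: inhibition shows as a rise in luminescence from relieved DAX1 repression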
ssDAF12 agonist = activators of S. stercoralis DAF-12 nuclear receptor | AID 652126 | activation, % at 6.8 µM | hit rate 1% among 370,000 | HEK293 ssDAF-12/GRIP1 lit1-tk-luc reporter, luminescence; % of 3 µM dafachronic acid response;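 active = activation above the mean over all tested compounds plus 3 SD, cut at about 0.9% in these data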
hcDAF12 agonist = activates DAF-12 receptor from parasite H. contortus; HEK293 hcDAF-12 lit1-tk-luc reporter, luminescence; 0% DMSO, 100% Δ7-dafachronic acid; activation, % at 6.8 µM; hit rate 1.4% among 370,000;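 active = activation above the mean of all tested compounds plus 3 SD, cut at about 5.5% in these data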
hgDAF12 agonist = activates the H. glycines DAF-12 receptor ligand-binding domain. HEK293 GAL4-hgDAF12 UAS-luciferase reporter, agonist luminescence; normalized to butyrate control. activation, % at 6.8 µM. hit rate 1.8% among 370,000. AID 687014;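 active = activation above a cutoff set at the mean of all screened compounds plus 3 SD, cut at about 10% in these data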
SMARCA2 act = increases SMARCA2 function in MMTV reporter cells | MG213 cells, MMTV-luciferase reporter, dexamethasone, overnight | activation, % at 9.1 µM | hit rate 1% among 370,000; in the data active = activation above about 7.8%
hgDAF12 conf = confirmation of H. glycines DAF-12 agonists. shares compounds with hgDAF12 agonist. HEK293 GAL4-hgDAF12 luciferase reporter, agonist mode; percent of butyrate response. activation, % at 6.8 µM. hit rate 80% among 3,300. AID 743050;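 active = mean activation over triplicate wells above the hit cutoff derived from the earlier primary screen, cut at about 11% in these data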
LXRb DAF12 ctr = LXR-beta agonism as DAF-12 counter-screen. activation, % at 6.8 µM. 3,300 tested, under 10 active. AID 743051. shares compounds with hgDAF12 agonist. HEK293 Gal4-LXR luciferase reporter, 24 h;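 active = mean activation of the triplicate above a set limit carried over from the primary screen, none filed active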
Target sequence (P55055 whole entry, looked up, the tested form may be a part): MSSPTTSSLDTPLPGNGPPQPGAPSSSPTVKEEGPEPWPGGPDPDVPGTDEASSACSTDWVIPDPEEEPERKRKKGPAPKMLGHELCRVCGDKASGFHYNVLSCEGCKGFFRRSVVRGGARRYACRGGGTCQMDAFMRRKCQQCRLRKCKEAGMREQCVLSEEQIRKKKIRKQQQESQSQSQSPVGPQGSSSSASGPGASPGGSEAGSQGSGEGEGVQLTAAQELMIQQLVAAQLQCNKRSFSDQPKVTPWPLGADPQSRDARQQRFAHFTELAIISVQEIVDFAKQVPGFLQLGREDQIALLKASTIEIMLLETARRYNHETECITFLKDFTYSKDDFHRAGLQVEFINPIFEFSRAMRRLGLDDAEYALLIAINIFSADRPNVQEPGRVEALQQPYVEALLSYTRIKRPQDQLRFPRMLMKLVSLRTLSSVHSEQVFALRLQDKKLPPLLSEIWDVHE
Numbers stand for hits; . = inactive; / = no result shown. Hits are enriched below; roughly 4.8% of the tested compounds scored in any of these assays.

SMILES	DAX1 inh-1	DAX1 inh-2	ssDAF12 agonist	hcDAF12 agonist	hgDAF12 agonist	SMARCA2 act	hgDAF12 conf	LXRb DAF12 ctr
O=C(NCc1ccco1)OC1CCC12CCC(c1ccccc1)CC2 (configuration not stated)	/	/	.	.	.	/	/	/
CN(Cc1ccccc1)S(=O)(=O)c1cccc(C(=O)OCc2ccc(C(F)(F)F)cc2)c1	.	/	.	.	.	.	/	/
CCSc1nc(-c2ccccc2)c(C#N)c(=O)[nH]1	.	.	.	.	.	.	/	/
CN(C)c1cccc(-c2ccnc(N3CCC(C(N)=O)CC3)n2)c1	/	/	.	.	.	/	/	/
Cc1ccccc1NC(=O)O[C@H]1CC[C@@]23CCCN2C(=O)CCC[C@H]3[C@H]1C	/	/	.	.	.	/	/	/
COc1ccc2c(c1OC)C(=O)OC2Nc1nc(-c2cc3ccccc3oc2=O)cs1 (configuration not stated)	4.3	.	.	.	18	.	17	.
N#Cc1c(N)nc(N)nc1Nc1ccc(Br)cc1	.	.	.	.	17	.	18	.
O=C(Nc1cnc2ccccc2c1)C1COc2ccccc2O1 (configuration not stated)	.	.	.	.	14	.	.	.
O=C(CC(Nc1ccc(Cl)cc1)C(=O)O)c1ccccc1 (configuration not stated)	.	.	1.2	.	14	.	20	.
CCOc1cc(C2NN=C(c3ccc(C)cc3)S2)ccc1O (configuration not stated)	.	.	.	.	14	.	16	.
CSc1nc(-c2ccccc2)cn1-c1ccc(NC(C)=O)cc1	.	.	.	.	.	.	/	/
Cc1ccnc(NC(=O)Nc2ccc(F)cc2)c1	.	.	.	.	14	.	19	.
O=C1CC2(CCCC2)CC(=O)N1c1ccccc1	.	.	.	.	.	.	/	/
Cc1cc(C)n2nc(C(=O)Nc3nccs3)nc2n1	.	.	.	.	17	.	12	.
O=C(Nc1ccc(Br)cc1)c1ccccc1Br	.	4.9	.	.	13	.	16	.
Oc1c(C=NCc2ccccc2)sc2ccccc12	.	12	.	.	15	.	16	.
CC(C)(C)C(=O)c1cnc(Nc2ccccc2Cl)s1	.	.	.	.	13	.	16	.
CCC(=O)N1CCN(c2ccc(NC(=O)c3ccc([N+](=O)[O-])o3)cc2)CC1	.	.	.	.	.	.	/	/
COc1ccc(NC(=O)CSc2nc3ccsc3c(=O)n2CCC(=O)O)c(OC)c1	.	.	.	.	14	.	.	.
CC(=O)c1ccc(N/C=C\C(=O)c2ccc(C)cc2)cc1	.	.	2.0	.	18	.	20	.
COC(=O)[C@H]1C[C@@]2(n3ccc4ccccc43)c3ccccc3N(S(=O)(=O)c3ccccc3)[C@H]2N1	.	/	.	.	.	.	/	/
COc1ccc(C(=O)NNC(=S)NC(=O)c2cccs2)cc1	.	.	.	.	.	.	/	/
COC(=O)Nc1nnc(/C=C/c2ccccc2)s1	.	.	.	.	.	.	/	/
CCCN(CC1CC1)c1nc(C)nc2c1nnn2Cc1ccccc1	.	/	.	.	.	.	/	/
Clc1c(CSc2nc3ccccc3o2)nc2sccn12	4.1	.	.	.	24	.	20	.
SMILES	DAX1 inh-1	DAX1 inh-2	ssDAF12 agonist	hcDAF12 agonist	hgDAF12 agonist	SMARCA2 act	hgDAF12 conf	LXRb DAF12 ctr
O=C(CCCOc1ccccc1)Nc1nnc(C2CCCO2)s1 (configuration not stated)	.	.	.	.	.	.	/	/
NC(=O)c1ncn([C@@H]2O[C@H](C(=O)N[C@H](Cc3c[nH]c4ccccc34)C(=O)N3CCN(C(=O)C4CC4)CC3)[C@@H](O)[C@H]2O)n1	.	/	.	.	.	.	/	/
CCCC(=O)N1CCC[C@]2(CC[C@@H](CCC(C)=O)O2)C1	.	/	.	.	.	.	/	/
CN1C(=O)/C(=C/C=C2\SCCN2C)N(C)C1=S	.	.	.	.	14	.	15	.
O=C(Nc1ccc(CN2CCOCC2)cc1)c1cccc(F)c1	.	.	.	.	15	.	14	.
CCOC(=O)C1(Cc2ccccc2Cl)CCN(C(=O)c2cnccn2)CC1	.	.	.	.	16	.	11	.
Cc1ccsc1S(=O)(=O)n1c(CN2CCOCC2)nc2ccccc21	.	/	.	.	.	.	/	/
CCCc1ccc(-c2cc(NC(=O)Cc3c(C)[nH]c4ccccc34)ccc2N(C)c2cccnc2)cc1	.	/	.	.	.	.	/	/
COC(=O)[C@@H]1C[C@@]2(c3ccccc3)c3ccccc3N(S(=O)(=O)c3ccccc3)[C@H]2N1C(=O)CNC/C=C(\C)CCC=C(C)C	.	/	.	.	.	.	/	/
COC(=O)c1ccn(Cc2ccccc2Cl)n1	.	.	.	.	14	.	.	.
CC(=O)N1C[C@@H](CN2C(=O)CCC2=O)[C@@H]2C[C@H]1c1ccccc1N2C	.	/	.	.	.	.	/	/
Cc1ccc(CNC(=O)OC(C)(C)C)c(/C=C/S(=O)(=O)NCc2ccc(F)cc2)c1	.	/	.	.	.	.	/	/
CC(C)(C)C(=O)NC(=S)Nc1cccc(C(=O)O)c1	4.3	.	.	.	14	.	13	.
Cc1ccc2cc(CCNC(=O)c3cccc([N+](=O)[O-])c3)c(=O)[nH]c2c1	.	.	.	.	.	.	/	/
COC(=O)c1ccc2nc(-c3cccc(Cl)c3)c(Cc3ccccc3)n2c1	.	/	.	.	.	.	/	/
O=C1/C(=C/c2ccccc2)CCCc2ccccc21	.	.	.	.	14	.	11	.
CC(=O)c1ccc(NC(=O)c2cc3ccccc3o2)cc1	.	.	1.6	.	14	.	18	.
COc1cc(/C=N/NS(=O)(=O)c2ccc3ccccc3c2)ccc1OCc1ccc(C(=O)O)cc1	.	.	.	.	15	.	13	.
CC(C)N(Cc1nccn1C)C(=O)CC1C(=O)NCCN1Cc1ccc(F)cc1 (configuration not stated)	.	.	.	.	.	.	/	/
Cc1ccc(-c2nc3ccccc3s2)cc1NC(=S)NC(=O)c1ccccc1	.	.	1.6	5.7	15	.	16	.
CN(C)c1cccc(C(=O)NNC(=O)CN2C(=O)C3CC=CCC3C2=O)c1 (configuration not stated)	.	5.7	.	.	14	.	.	.
Cc1ccc(N=c2oc3cc(O)ccc3cc2C(N)=O)cc1	.	.	.	.	18	.	.	.
O=C(NC(=S)Nc1cccc2[nH]ncc12)c1ccccc1	.	.	.	.	22	.	16	.
N=C1/C(=C/c2ccc(OCc3ccccc3F)cc2)C(=O)N=C2SC(CC(=O)N3CCOCC3)=NN12	.	.	.	.	15	.	.	.
